PubChem BioAssay (NCI)
The panel holds about 83,000 compounds, 20% with a hit somewhere; the sample as a whole holds those more often.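 Values shown are percent growth following 48 h exposure of cells in 96-well plates to a single concentration of compound; below 10 was considered active.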 Unmarked numbers belong to inactive results. Activity calls are given as the source filed them.

Tested on: SNB-19 CNS
Assay: NCI-60 one-dose screen, 48 h (100 = growth as untreated, 0 = no growth, -100 = all killed)
Details: 10 µM unless noted

Structure (SMILES) | growth
CCCCCCCCN(CCCCCCCC)C(=O)CCl | 97.5%
O=C(Nc1ccc(-n2ccc3c(NC(=O)c4ccccc4)nccc32)cc1)c1ccc(N2CCOCC2)c(C(F)(F)F)c1 | 44.6%
O=C1/C(=C/c2ccccc2)SC(=Nc2ccccc2)N1Nc1ccccc1 | 23.3%
C[N+](C)(C)CC(=O)N/N=C\c1ccco1 | 112%
CC(C)CCSc1nc(-c2ccc(F)cc2)c(C#N)c(N2CCN(C)CC2)n1 | 91.7%
CC(=O)Oc1c(Cl)c(Cl)c(Cl)c(Cl)c1Cl | 96.3%
CN(C)c1nc(-c2cccs2)n2nc(-c3ccc(Cl)cc3)cc2n1 | 21.1%
COc1nccc2c(Sc3ccccc3)nc(N)nc12 | 117%
c1cn2cc(-c3ccc4ncn(C5CCCCC5)c4c3)nc(-c3ccc4c(c3)ncn4C3CCCCC3)c2n1 | 6.63% (active)
CCc1onc(-c2ccc(OC)cc2)c1-c1ccccc1OCCN(CC)CC | 91.3%
CCN(CCC#N)c1ccccc1 | 106%
S=C(S)Oc1cccc2cccnc12 | 107%
COc1ccccc1CNCCCN1C(=O)c2ccc3c4c(ccc(c24)C1=O)C(=O)N(CCCNCCCN)C3=O | 11.9%
CC(C)c1ccc(-c2cnc3nonc3n2)cc1 | 40.7%
CN1CCCN(CCNc2nccc(-c3c(-c4cccc(O)c4)nc4sccn34)n2)S1(=O)=O | 99.4%
COc1ccccc1CNCCCN1C(=O)c2ccc3c4c(ccc(c24)C1=O)C(=O)N(CCCCNCCCN)C3=O | -70.3% (active)
CCC(=O)OCc1ccc(OC)cc1 | 100%
COc1ccc2[nH]cc(C3(c4c[nH]c5ccc(OC)cc45)C(=O)Nc4ccc(F)cc43)c2c1 | 97.2%
CN1C(=O)NC(Cc2c[nH]c3c(Cl)cccc23)C1=O (stereo unspecified) | 106%

Structure (SMILES) | growth
NC(N)=N/N=C/c1ccc(Cl)cc1 | 91.2%
CC(C)(c1ccccc1)c1cc(O)c(C(C)(C)c2ccccc2)cc1O | 37.8%
COc1cc(-c2nn(C(=O)NCCN3CCN(C)CC3)cc2-c2ccncc2)ccc1Cl | 77.5%
CCCCCCCCCCCCCCCCCC(=O)[O][Sn]([CH2]CCC)([CH2]CCC)[CH2]CCC | -70.9% (active)
CC(C)c1nc2ccccc2n1CC(=O)N/N=C/c1cccc(O)c1 | 91.8%
O=C(Nc1ccc(Cl)cc1)c1cc(-c2ccc(Cl)cc2)c2sc(=O)[nH]c2n1 | 8% (active)
Oc1ccc(-c2nnc3c4[nH]ccc4ncn23)cc1 | 98.9%
Cc1nc(N)nc2c1CCC(Nc1ccccc1)S2 (stereo unspecified) | 111%
NNC(=O)CSc1nc2scc(-c3ccccc3)c2c(=O)n1-c1ccccc1 | 107%
COC(=O)C(Br)(C(=O)OC)C(Br)C(Br)C(Br)c1ccccc1 (stereo unspecified) | 98.6%
COc1cnc2c(c1)C(=O)c1c-2n(CCCN2CCN(C)CC2)c(=O)c2cc(Cl)ccc12 | 46.3%
COc1cc([N+](=O)[O-])cc(OC)c1OC | 114%
O=c1oc2ccccc2cc1-c1cc(-c2ccc(-c3cc(-c4cc5ccccc5oc4=O)nc(-c4cc5ccccc5oc4=O)c3)cc2)cc(-c2cc3ccccc3oc2=O)n1 | 96.9%
CCCCCCCOc1cccc(/C=C2\N=C3SCCCN3C2=O)c1 | 92.8%
CN(C)c1ccc(C2(Cl)c3ccccc3N(C)c3ccccc32)cc1 | 45.5%
O=C(Nc1cccc(-n2ccc3c(NC(=O)c4ccccc4)nccc32)c1)c1ccc(N2CCOCC2)c(C(F)(F)F)c1 | 43.3%
Fc1ccc(-c2nc(-c3ccc(-c4nc5ccc(F)cc5[nH]4)cc3)no2)cc1 | 82.5%
Clc1ccc(C2=NN[C@H](c3cn(-c4ccccc4)nc3-c3ccccc3)C2)cc1 | 76.9%
CNC1=C([N+](=O)[O-])C(c2ccccc2O)C(C#N)=C(c2cccs2)O1 (stereo unspecified) | 102%

Tested on: U251 CNS
Assay: as above
Details: 10 µM unless noted

Structure (SMILES) | growth
CCCCCCCCN(CCCCCCCC)C(=O)CCl | 101%
O=C(Nc1ccc(-n2ccc3c(NC(=O)c4ccccc4)nccc32)cc1)c1ccc(N2CCOCC2)c(C(F)(F)F)c1 | 14.4%
O=C1/C(=C/c2ccccc2)SC(=Nc2ccccc2)N1Nc1ccccc1 | 6.12% (active)
C[N+](C)(C)CC(=O)N/N=C\c1ccco1 | 98.7%
CC(C)CCSc1nc(-c2ccc(F)cc2)c(C#N)c(N2CCN(C)CC2)n1 | 77.6%
CC(=O)Oc1c(Cl)c(Cl)c(Cl)c(Cl)c1Cl | 94.7%
CN(C)c1nc(-c2cccs2)n2nc(-c3ccc(Cl)cc3)cc2n1 | 7.58% (active)
COc1nccc2c(Sc3ccccc3)nc(N)nc12 | 110%
c1cn2cc(-c3ccc4ncn(C5CCCCC5)c4c3)nc(-c3ccc4c(c3)ncn4C3CCCCC3)c2n1 | -83.3% (active)
CCc1onc(-c2ccc(OC)cc2)c1-c1ccccc1OCCN(CC)CC | 93.9%
CCN(CCC#N)c1ccccc1 | 103%
S=C(S)Oc1cccc2cccnc12 | 105%
COc1ccccc1CNCCCN1C(=O)c2ccc3c4c(ccc(c24)C1=O)C(=O)N(CCCNCCCN)C3=O | -72.5% (active)
CC(C)c1ccc(-c2cnc3nonc3n2)cc1 | 65.9%
CN1CCCN(CCNc2nccc(-c3c(-c4cccc(O)c4)nc4sccn34)n2)S1(=O)=O | 56.6%
COc1ccccc1CNCCCN1C(=O)c2ccc3c4c(ccc(c24)C1=O)C(=O)N(CCCCNCCCN)C3=O | -84.3% (active)
CCC(=O)OCc1ccc(OC)cc1 | 97.3%
COc1ccc2[nH]cc(C3(c4c[nH]c5ccc(OC)cc45)C(=O)Nc4ccc(F)cc43)c2c1 | 82.5%
CN1C(=O)NC(Cc2c[nH]c3c(Cl)cccc23)C1=O (stereo unspecified) | 92.8%

Structure (SMILES) | growth
NC(N)=N/N=C/c1ccc(Cl)cc1 | 88.8%
CC(C)(c1ccccc1)c1cc(O)c(C(C)(C)c2ccccc2)cc1O | 36.5%
COc1cc(-c2nn(C(=O)NCCN3CCN(C)CC3)cc2-c2ccncc2)ccc1Cl | 80.9%
CCCCCCCCCCCCCCCCCC(=O)[O][Sn]([CH2]CCC)([CH2]CCC)[CH2]CCC | -89.3% (active)
CC(C)c1nc2ccccc2n1CC(=O)N/N=C/c1cccc(O)c1 | 103%
O=C(Nc1ccc(Cl)cc1)c1cc(-c2ccc(Cl)cc2)c2sc(=O)[nH]c2n1 | 0.838% (active)
Oc1ccc(-c2nnc3c4[nH]ccc4ncn23)cc1 | 102%
Cc1nc(N)nc2c1CCC(Nc1ccccc1)S2 (stereo unspecified) | 103%
NNC(=O)CSc1nc2scc(-c3ccccc3)c2c(=O)n1-c1ccccc1 | 103%
COC(=O)C(Br)(C(=O)OC)C(Br)C(Br)C(Br)c1ccccc1 (stereo unspecified) | 81.5%
COc1cnc2c(c1)C(=O)c1c-2n(CCCN2CCN(C)CC2)c(=O)c2cc(Cl)ccc12 | 45.4%
COc1cc([N+](=O)[O-])cc(OC)c1OC | 106%
O=c1oc2ccccc2cc1-c1cc(-c2ccc(-c3cc(-c4cc5ccccc5oc4=O)nc(-c4cc5ccccc5oc4=O)c3)cc2)cc(-c2cc3ccccc3oc2=O)n1 | 99.6%
CCCCCCCOc1cccc(/C=C2\N=C3SCCCN3C2=O)c1 | 91.1%
CN(C)c1ccc(C2(Cl)c3ccccc3N(C)c3ccccc32)cc1 | 1.47% (active)
O=C(Nc1cccc(-n2ccc3c(NC(=O)c4ccccc4)nccc32)c1)c1ccc(N2CCOCC2)c(C(F)(F)F)c1 | 15.5%
Fc1ccc(-c2nc(-c3ccc(-c4nc5ccc(F)cc5[nH]4)cc3)no2)cc1 | 82.9%
Clc1ccc(C2=NN[C@H](c3cn(-c4ccccc4)nc3-c3ccccc3)C2)cc1 | 49.3%
CNC1=C([N+](=O)[O-])C(c2ccccc2O)C(C#N)=C(c2cccs2)O1 (stereo unspecified) | 91.5%
